From the supplement of paper PMC11732987, “Enantioselective OTUD7B fragment discovery through chemoproteomics screening and high-throughput optimisation” (Communications Chemistry, 2025)

Columns and labels:
Assay in all cases: log2 ratio of Biotin-Ahx-Ub-VS probe labelling (fragment/DMSO); higher = less target engagement (more negative = stronger competition), active = hit call of the paper (q ≤ 0.05, log2 ratio ≤ -1)
Details in all cases: compound concentration: 200 uM; treatment time: 3 h
ALG13 = target: T1, ALG13 (UniProt Q9NP73)
T1 sequence (whole entry): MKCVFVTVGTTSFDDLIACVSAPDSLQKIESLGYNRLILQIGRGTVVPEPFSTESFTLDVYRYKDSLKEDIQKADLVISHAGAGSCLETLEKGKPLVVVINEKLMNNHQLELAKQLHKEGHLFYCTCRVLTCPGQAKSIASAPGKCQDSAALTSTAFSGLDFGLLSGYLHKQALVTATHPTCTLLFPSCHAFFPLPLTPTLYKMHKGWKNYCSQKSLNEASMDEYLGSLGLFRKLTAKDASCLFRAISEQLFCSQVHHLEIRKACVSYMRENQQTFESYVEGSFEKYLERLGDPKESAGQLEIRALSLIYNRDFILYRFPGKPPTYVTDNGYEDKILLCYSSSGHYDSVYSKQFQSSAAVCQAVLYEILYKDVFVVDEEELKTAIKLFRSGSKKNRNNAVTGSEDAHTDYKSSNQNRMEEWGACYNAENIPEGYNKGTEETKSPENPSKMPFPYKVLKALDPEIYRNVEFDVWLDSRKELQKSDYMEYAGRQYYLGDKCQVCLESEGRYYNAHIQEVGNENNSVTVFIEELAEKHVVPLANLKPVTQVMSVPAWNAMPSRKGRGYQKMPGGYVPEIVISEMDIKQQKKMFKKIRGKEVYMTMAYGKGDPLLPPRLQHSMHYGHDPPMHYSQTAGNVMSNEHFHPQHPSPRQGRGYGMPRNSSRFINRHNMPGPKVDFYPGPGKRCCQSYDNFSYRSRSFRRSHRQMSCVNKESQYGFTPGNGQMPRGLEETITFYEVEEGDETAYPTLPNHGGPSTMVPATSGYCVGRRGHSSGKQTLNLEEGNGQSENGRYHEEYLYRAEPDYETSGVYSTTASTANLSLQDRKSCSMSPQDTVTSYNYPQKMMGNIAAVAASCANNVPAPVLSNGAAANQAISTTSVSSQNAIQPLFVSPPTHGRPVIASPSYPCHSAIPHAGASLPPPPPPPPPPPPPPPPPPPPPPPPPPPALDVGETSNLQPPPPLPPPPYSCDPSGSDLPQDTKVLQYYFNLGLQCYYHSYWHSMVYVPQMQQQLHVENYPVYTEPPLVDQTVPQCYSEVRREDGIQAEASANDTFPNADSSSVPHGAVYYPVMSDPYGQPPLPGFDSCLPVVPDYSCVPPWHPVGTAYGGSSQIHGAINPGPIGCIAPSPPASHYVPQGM
In short: (§1)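 Fragment (200 µM) or vehicle was incubated for 3 h with triplicate HEK293T lysate samples of 495 µg, which were then treated with Biotin-Ahx-Ub-VS at 0.5 µM final for 1 h. Labelled DUBs were enriched on NeutrAvidin, digested with LysC and trypsin, and analysed by diaPASEF LC-MS/MS. Values are average log2 fragment/vehicle ratios from an unpaired t-test on global-median-normalised Spectronaut label-free quantities, using proteins with ≥2 unique peptides.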

ATXN3 = ATXN3 (UniProt P54252)
ATXN3, sequence (P54252 whole entry): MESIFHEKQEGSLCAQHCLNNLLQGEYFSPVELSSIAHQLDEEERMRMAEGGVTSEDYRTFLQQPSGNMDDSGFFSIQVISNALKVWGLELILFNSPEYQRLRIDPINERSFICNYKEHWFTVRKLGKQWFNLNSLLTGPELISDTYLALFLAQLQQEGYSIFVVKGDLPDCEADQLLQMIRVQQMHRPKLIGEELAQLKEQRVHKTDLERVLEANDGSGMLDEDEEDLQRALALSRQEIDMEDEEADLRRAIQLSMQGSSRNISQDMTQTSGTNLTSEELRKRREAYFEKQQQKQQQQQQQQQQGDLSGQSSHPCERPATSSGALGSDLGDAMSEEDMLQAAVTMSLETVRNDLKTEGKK
In short: as §1

BAP1 = target: T2, BAP1 (UniProt Q92560)
T2 sequence (whole entry): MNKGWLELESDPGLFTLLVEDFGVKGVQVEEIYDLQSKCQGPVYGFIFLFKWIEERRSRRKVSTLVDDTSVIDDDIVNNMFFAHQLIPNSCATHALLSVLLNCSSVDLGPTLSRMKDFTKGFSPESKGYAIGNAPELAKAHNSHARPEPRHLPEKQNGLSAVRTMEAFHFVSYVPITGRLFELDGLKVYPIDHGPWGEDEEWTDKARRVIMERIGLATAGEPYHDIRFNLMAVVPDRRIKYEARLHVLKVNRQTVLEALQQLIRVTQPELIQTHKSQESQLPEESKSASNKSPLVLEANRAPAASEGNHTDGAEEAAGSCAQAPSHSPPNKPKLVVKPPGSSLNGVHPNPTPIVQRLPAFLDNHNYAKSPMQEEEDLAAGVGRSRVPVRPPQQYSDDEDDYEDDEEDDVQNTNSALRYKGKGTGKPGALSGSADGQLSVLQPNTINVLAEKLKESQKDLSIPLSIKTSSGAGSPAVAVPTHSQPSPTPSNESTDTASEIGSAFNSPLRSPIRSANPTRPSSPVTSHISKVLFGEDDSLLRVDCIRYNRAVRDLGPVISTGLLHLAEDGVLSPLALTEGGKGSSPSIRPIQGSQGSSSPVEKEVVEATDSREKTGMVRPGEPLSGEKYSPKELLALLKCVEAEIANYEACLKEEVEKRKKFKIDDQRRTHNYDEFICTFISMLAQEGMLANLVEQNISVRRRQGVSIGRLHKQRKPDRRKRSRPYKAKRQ
In short: as §1

EIF3F = EIF3F (UniProt O00303)
EIF3F, sequence (O00303 whole entry): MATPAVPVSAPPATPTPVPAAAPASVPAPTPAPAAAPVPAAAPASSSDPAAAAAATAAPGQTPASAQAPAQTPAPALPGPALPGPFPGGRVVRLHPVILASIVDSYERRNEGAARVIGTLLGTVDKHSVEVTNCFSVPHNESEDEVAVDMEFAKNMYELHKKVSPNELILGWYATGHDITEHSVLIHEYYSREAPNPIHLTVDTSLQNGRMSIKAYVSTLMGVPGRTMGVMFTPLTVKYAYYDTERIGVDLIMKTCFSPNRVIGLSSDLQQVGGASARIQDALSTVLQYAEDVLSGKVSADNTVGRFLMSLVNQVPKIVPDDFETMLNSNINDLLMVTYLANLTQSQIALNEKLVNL
In short: as §1

EIF3H = EIF3H (UniProt O15372)
EIF3H, sequence (O15372 whole entry): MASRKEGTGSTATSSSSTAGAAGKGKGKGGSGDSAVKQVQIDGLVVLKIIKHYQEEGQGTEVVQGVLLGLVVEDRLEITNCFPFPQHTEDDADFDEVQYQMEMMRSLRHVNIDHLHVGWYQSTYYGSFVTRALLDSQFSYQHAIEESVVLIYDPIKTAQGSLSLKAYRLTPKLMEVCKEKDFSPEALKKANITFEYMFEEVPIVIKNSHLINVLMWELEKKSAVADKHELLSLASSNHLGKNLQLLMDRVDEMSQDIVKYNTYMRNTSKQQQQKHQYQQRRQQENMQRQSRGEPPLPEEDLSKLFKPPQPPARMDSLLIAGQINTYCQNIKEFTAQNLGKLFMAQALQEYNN
In short: as §1

FAM105A = target: T3, FAM105A (UniProt Q9NUU6)
T3 sequence (whole entry): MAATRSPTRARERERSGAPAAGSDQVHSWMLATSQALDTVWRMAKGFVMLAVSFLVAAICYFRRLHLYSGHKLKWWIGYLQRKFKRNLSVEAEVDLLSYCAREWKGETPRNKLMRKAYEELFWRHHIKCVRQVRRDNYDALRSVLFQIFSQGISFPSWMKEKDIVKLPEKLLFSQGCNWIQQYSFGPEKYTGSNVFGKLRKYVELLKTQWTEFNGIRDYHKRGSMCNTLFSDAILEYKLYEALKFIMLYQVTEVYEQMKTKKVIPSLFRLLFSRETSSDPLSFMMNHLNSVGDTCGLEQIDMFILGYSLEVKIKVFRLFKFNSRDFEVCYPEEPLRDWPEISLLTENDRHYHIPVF
In short: as §1

OTUB1 = OTUB1 (UniProt Q96FW1)
OTUB1, sequence (Q96FW1 whole entry): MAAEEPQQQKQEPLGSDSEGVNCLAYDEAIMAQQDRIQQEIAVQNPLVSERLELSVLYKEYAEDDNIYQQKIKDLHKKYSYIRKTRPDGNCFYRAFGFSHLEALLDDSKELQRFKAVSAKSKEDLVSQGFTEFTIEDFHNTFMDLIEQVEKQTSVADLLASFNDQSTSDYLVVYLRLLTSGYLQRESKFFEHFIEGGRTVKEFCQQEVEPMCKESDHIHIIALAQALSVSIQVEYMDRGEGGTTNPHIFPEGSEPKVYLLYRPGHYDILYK
In short: as §1

OTUD4 = target: T4, OTUD4 (UniProt Q01804)
T4 sequence (whole entry): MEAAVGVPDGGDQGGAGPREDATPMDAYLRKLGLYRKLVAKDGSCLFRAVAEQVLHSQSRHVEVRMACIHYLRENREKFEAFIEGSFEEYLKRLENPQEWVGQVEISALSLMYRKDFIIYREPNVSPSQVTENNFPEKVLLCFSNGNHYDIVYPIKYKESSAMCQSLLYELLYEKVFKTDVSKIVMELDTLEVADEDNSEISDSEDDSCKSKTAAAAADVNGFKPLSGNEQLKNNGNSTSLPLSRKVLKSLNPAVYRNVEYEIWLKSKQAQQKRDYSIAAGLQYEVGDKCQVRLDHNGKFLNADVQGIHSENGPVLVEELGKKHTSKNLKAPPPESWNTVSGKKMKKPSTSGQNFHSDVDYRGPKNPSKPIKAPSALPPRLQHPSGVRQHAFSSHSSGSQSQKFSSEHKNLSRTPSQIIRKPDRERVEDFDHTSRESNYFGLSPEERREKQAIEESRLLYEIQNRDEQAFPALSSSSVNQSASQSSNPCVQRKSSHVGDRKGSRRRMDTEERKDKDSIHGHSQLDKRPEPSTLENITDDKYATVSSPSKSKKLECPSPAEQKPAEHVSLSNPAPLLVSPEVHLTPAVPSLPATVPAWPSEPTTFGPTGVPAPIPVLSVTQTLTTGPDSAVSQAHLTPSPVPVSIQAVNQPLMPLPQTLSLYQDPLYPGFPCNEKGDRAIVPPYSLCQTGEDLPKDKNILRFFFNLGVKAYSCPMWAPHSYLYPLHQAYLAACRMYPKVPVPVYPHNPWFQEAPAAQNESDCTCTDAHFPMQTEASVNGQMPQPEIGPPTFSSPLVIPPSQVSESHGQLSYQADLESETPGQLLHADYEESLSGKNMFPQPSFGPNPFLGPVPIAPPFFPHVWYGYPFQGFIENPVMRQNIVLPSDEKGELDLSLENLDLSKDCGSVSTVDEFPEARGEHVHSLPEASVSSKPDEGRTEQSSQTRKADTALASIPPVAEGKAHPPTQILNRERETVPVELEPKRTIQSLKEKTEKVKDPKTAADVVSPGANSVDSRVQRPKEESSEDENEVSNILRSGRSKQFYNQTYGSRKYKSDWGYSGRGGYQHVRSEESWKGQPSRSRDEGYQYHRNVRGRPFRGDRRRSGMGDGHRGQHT
In short: as §1

OTUD5 = target: T5, OTUD5 (UniProt Q96G74)
T5 sequence (whole entry): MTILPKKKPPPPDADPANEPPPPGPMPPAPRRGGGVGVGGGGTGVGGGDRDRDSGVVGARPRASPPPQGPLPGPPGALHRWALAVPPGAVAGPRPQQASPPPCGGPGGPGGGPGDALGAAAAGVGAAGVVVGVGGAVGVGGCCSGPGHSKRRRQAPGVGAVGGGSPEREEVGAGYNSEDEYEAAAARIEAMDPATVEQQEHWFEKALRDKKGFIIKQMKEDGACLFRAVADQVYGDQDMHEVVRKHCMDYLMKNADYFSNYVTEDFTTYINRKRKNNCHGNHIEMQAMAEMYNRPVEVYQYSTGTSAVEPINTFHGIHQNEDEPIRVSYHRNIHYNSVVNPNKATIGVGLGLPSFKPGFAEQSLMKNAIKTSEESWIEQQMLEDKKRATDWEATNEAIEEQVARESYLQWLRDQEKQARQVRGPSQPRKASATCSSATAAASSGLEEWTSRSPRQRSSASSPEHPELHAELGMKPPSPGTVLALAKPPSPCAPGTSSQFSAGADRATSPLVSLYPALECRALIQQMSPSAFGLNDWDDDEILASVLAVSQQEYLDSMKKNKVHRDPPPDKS
In short: as §1

Measured: log2 ratio of Biotin-Ahx-Ub-VS probe labelling

O=C(CCl)Nc1nnc(CC(F)(F)F)o1
inactive: ALG13 -0.0296 | ATXN3 -0.129 | BAP1 -0.573 | EIF3F -0.0944 | EIF3H 0.23 | FAM105A 0.0181 | OTUB1 0.15 | OTUD4 -0.445 | OTUD5 -0.385
